Laboratory results as given in PubChem BioAssay AID2401 (Southern Research Specialized Biocontainment Screening …, 2010).
The campaign covered roughly 2,200 compounds. About 530 (24%) were called active.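 The calls were made as follows: active = inhibition above a set limit at one or more concentrations of the dose series; inactive = inhibition under that limit at every dose.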 These entries were drawn from the full list. Measured potencies and affinities stand elsewhere.

assay: S. Typhimurium nonspecific reporter signal inhibition – Salmonella Typhimurium, GFP fluorescence, counter-screen for PhoP regulon inhibitor project, dose response (AID 2401); conditions: 4 h; series mostly up to 150 µM;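 also: S. typhimurium with Mg-insensitive nmpC-GFP reporter grown at 10 µM Mg2+; drop in reporter fluorescence reflects general culture growth inhibition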

SMILES	outcome
O=S(=O)(Nc1ccc2c(c1)nc1n2CCN(Cc2ccccc2)C1)c1ccc(Cl)cc1	inactive
Nc1cccc(-c2nc3ccc(N)cc3s2)c1	inactive
O=C(NCc1ccco1)c1ccc(Br)s1	inactive
Cn1c(=N)n(CC(=O)c2ccc(Br)s2)c2ccccc21	inactive
O=C(Nc1cccn(Cc2c(Cl)cccc2Cl)c1=O)c1ccccc1Cl	inactive
Cc1cccc(OCCCSc2nc3ccc(C)cc3[nH]2)c1	inactive
COc1ccccc1OCc1ccc(C(=O)N2CCN(C(=O)c3ccco3)CC2)cc1	inactive
S=C(Nc1ccccc1)Nc1nc2ccccc2n1CCOc1ccc(Cl)cc1	inactive
CCCCCCOC(=O)Sc1nc2ccccc2o1	inactive
Clc1ccc(OCCn2cnc3ccccc32)cc1	inactive
COc1ccc(C(=O)C(CO)Oc2ccccc2OC)cc1OC (stereo not given)	inactive
COc1ccc(/C=C/C(=O)O)cc1COc1cccc(C)c1	inactive
COc1ccccc1NC(=S)NNC(=O)c1c(Cl)c(C)nn1C	inactive
Cc1ccc(Nc2nc(CSc3nnc(-c4cccnc4)n3-c3ccccc3F)cs2)cc1	inactive
O=C(c1cccc(S(=O)(=O)N2CCOCC2)c1)N1CCCC1	inactive
O=C(c1ccccc1)N1CCSC1=S	inactive
Cn1c(-c2ccc3nc(N)sc3c2)nc2cc(N)ccc21	inactive
Nc1ccc(Nc2ccccc2N)cc1	inactive
Cc1cc2c(c(=O)n1C)C(Cc1ccccc1)C(C#N)=C(N)O2 (stereo not given)	inactive
O=C(CSc1nc2[nH]ncc2c(=O)[nH]1)N1CCCCC1	inactive
C=CCNC(=S)NNC(=O)c1cccn(Cc2ccc(Cl)cc2)c1=O	inactive
COc1ccc(-c2cc(N3CCCC3)n3ncnc3n2)cc1	inactive
Cc1ccc(OCc2nc3ccccc3[nH]2)cc1	inactive
COc1ccc(OCCSc2nnc3sc4ccccc4n23)cc1	inactive
COC(=O)Cn1c(C)nc2ccccc21	inactive

SMILES	outcome
CNc1ncc(Cc2ccccc2)s1	inactive
CCn1c(SCc2ccc(F)cc2)nnc1C1CCN(S(=O)(=O)c2ccc(OC)cc2)CC1	inactive
O=C1CC(c2ccco2)CC(O)=C1C=Nc1cc(Cl)cc(Cl)c1 (stereo not given)	inactive
c1csc(C2Nc3ccccc3-c3nc4ccccc4n32)c1 (stereo not given)	inactive
C=CCOc1ccc(Br)cc1/C=N/O	inactive
O=C(Cc1cn2ccsc2n1)Nc1ccccc1Oc1ccccc1	inactive
CCn1c2ccccc2c2cc(N)ccc21	inactive
CC(C)(C)c1ccc(C(=O)Nc2ccc(C=C(C#N)C#N)cc2)cc1	inactive
C=CCNC(=O)CC(=O)N/N=C/c1ccc(C(=O)OC)cc1	inactive
Cc1[nH]nc2c1C(c1cc(Br)cs1)C(C#N)=C(N)O2 (stereo not given)	inactive
Cc1cc(C)cc(-n2nc(C)cc2N)c1	inactive
N#CC(CC(=O)c1ccc(F)cc1)c1ccc2c(c1)OCO2 (stereo not given)	inactive
O=c1[nH]c2ccccc2n1C1=CCCC1	inactive
CCn1c(Cc2c(C)[nH]c3ccccc23)n[nH]c1=S	inactive
c1ccc2c3c([nH]c2c1)-c1[nH]ncc1CC3	inactive
Nc1c(C(=O)NCCc2ccc(Cl)cc2)sc2ccc(S(=O)(=O)N3CCCCC3)cc12	inactive
CC1N(C)c2cc(NC(=O)c3ccco3)ccc2C1(C)C (stereo not given)	inactive
CSc1cccc(NC(=O)c2ccco2)c1	inactive
Cc1oc(CC(C)C)c(CN2CCCC2)c1C(=O)O	inactive
COc1ccc2c(c1)[nH]c1c(N3CCN(Cc4ccc5c(c4)OCO5)CC3)ncnc12	inactive
Cc1[nH]n(-c2ncc(-c3ccc(Cl)cc3)s2)c(=O)c1C(c1ccc(Cl)cc1)C(C#N)C#N (stereo not given)	inactive
CCN(C(C)=O)c1nc(CSc2nnc(NC(C)C)s2)cs1	inactive
c1ccc2[nH]c(CSc3nccs3)nc2c1	inactive
Cc1ccccc1OCC(=O)N/N=C/c1ccco1	inactive
S=c1[nH]nc(Cc2cccc3ccccc23)o1	inactive

SMILES	outcome
CC(=O)c1cccc(NC(=O)NCc2ccco2)c1	inactive
Cc1ccc(NC(=O)c2cc(S(=O)(=O)N3CCC4(CC3)OCCO4)ccc2F)cc1	inactive
O=C(c1cn(-c2ccccc2)nc1-c1cccnc1)N1CCCCC1	inactive
CC(=O)N1CCC(N(CCN2CCOCC2)C(=S)Nc2cccc(C)c2C)CC1	inactive
Cc1c(Cl)cccc1NC(=O)CSCC(N)=O	inactive
COc1cc(C2Nc3cccc4cccc(c34)N2)cc(OC)c1OC(C)=O	inactive
CC(=O)Oc1c2occc2cc2ccc(=O)oc12	inactive
Cc1ccc2c(c1)cc(CN(Cc1ccc3c(c1)OCO3)C(=O)c1cnccn1)c1nnnn12	inactive
CSc1ccc(C(=O)/C=C/c2ccc(N)cc2)cc1	inactive
Cc1cccc(NC(=O)c2cc(N3C(=O)CCC3=O)ccc2Cl)n1	inactive
O=C(CSc1nc2ccccc2s1)Nc1ccc(N2CCOCC2)c(Cl)c1	inactive
Cc1cc([N+](=O)[O-])ccc1NC(=O)Cc1ccc(F)cc1	inactive
Cc1ccccc1-n1c(C)cc(/C=N/Nc2ccc([N+](=O)[O-])cn2)c1C	inactive
Cc1ccc([N+](=O)[O-])cc1NC(=S)NC(=O)C(C)(C)C	inactive
O=C(CSCc1ccccc1)N/N=C/c1ccccc1OCc1ccccc1	inactive
CN(CCO)c1cc(Sc2nc3ccccc3s2)c2nonc2c1[N+](=O)[O-]	inactive
O=C(CSc1n[nH]c(=O)[nH]c1=O)N/N=C/c1ccccc1	inactive
COc1ccc(-n2ncc(S(=O)(=O)c3ccccc3)c2-c2ccc(Cl)cc2)cc1	inactive
COc1ccc(Cl)cc1C(=O)Nc1ccc(NC(=O)c2ccco2)cc1	inactive
O=C(Nc1cccc(Cl)c1)C1C2CCC3C(CCC21)C3(Cl)Cl (stereo not given)	inactive
COc1cccc(-n2c(N)c(C(=O)Nc3c(C)n(C)n(-c4ccccc4)c3=O)c3nc4ccccc4nc32)c1	inactive
COc1ccc(N2C(=O)CC(Sc3nc(C)c4c(n3)CCCC4)C2=O)cc1 (stereo not given)	inactive
COc1ccc(-c2cnn3c(N)c(S(=O)(=O)C(C)(C)C)cnc23)cc1	inactive
Cc1ccc2nc(NNC(=O)c3ccc(S(=O)(=O)N4CCc5ccccc5C4)cc3)sc2c1	inactive
O=C(/C=C/c1ccc2c(c1)OCO2)N1CCN(c2ccccc2F)CC1	inactive
